Measured values published in the supplement of paper PMC10849652.
The full data set covers some 8,800 targets. This sample favours those with a hit. About 0.5% of all pairs of compound and target were hits. Values without a mark were called inactive.

What was measured:
Assay in all cases: log2 fold change, soluble protein after heating vs DMSO (PISA); higher = thermal stabilisation; K562 lysate, 10 uM; active = over 0.2 and 3.5 SD of the protein, either way, in both replicates (recomputed)
[1] = compound: NCC(=O)Nc1ccc(-n2nc(C(F)(F)F)cc2-c2ccc3c(ccc4ccccc43)c2)cc1
In short: (§1)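 Following dounce homogenisation of K562 pellets in PBS pH 7.4 with 1 mM MgCl2, crude extract at 1 mg/mL protein was incubated for 30 min with 10 μM compound. Aliquots were then heated for 3 min over 48°C-58°C and pooled, NP-40 was added to 0.5% at 4°C, and soluble protein was recovered as the supernatant at 21,000xg for 90 min. Channel-sum-equalised TMTpro 16plex LC-MS/MS quantified this protein. Each value, from duplicates, is a log-two fold change in thermal stability relative to solvent controls.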

vorinostat = compound: O=C(CCCCCCC(=O)Nc1ccccc1)NO [vorinostat]
In short: as §1

silmitasertib = compound: O=C(O)c1ccc2c(c1)nc(Nc1cccc(Cl)c1)c1ccncc12 [silmitasertib]
In short: as §1

[2] = compound: O=C1NC(=O)C(c2cnc3ccccn23)=C1c1cn2c3c(cc(F)cc13)CN(C(=O)N1CCCCC1)CC2
In short: as §1

entospletinib = compound: c1cn2cc(-c3ccc4cn[nH]c4c3)nc(Nc3ccc(N4CCOCC4)cc3)c2n1 [entospletinib]
In short: as §1

Chain of UniProt Q7L7V1 (Q7L7V1 whole entry, looked up): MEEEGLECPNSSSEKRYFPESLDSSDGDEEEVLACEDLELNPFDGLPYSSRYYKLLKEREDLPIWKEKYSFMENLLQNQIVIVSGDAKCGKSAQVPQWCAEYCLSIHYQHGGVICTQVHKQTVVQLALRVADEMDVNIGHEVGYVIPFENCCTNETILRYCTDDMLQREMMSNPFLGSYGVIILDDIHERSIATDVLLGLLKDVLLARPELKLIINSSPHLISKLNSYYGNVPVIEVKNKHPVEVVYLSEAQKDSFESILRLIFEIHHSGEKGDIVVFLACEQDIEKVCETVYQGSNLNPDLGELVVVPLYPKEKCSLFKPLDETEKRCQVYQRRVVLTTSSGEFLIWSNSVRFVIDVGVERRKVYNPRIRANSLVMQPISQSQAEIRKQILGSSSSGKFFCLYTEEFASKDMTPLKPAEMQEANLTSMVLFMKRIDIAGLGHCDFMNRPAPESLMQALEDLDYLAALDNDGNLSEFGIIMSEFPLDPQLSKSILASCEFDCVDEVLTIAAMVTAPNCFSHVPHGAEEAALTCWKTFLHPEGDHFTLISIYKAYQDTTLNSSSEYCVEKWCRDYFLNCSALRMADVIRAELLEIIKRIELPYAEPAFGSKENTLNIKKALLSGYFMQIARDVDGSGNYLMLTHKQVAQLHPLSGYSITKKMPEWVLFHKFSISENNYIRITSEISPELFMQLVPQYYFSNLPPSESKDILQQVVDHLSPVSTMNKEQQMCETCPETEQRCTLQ
Chain of UniProt Q9Y600 (Q9Y600 whole entry, looked up): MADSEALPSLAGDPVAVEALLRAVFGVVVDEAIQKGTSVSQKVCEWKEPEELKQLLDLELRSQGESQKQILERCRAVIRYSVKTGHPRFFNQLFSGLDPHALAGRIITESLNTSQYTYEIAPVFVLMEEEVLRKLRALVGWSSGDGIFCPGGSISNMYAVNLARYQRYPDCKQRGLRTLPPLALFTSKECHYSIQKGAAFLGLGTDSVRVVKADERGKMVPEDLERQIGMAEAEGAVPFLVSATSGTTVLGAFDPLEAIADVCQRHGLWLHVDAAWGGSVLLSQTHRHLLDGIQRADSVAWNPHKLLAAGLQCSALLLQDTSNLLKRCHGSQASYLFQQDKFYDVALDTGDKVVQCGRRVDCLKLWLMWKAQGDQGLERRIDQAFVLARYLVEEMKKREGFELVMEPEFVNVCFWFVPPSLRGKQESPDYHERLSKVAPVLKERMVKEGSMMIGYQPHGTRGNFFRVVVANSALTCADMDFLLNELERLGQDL
Chain of UniProt Q96LJ7 (Q96LJ7 whole entry, looked up): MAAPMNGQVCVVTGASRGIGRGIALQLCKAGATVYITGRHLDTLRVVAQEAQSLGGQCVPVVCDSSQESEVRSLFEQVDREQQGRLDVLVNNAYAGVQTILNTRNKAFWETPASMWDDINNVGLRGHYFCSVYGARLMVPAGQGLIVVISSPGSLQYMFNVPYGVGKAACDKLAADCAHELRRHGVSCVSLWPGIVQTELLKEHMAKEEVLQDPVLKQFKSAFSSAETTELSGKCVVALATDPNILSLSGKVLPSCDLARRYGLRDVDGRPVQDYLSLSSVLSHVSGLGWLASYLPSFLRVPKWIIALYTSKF
Chain of UniProt Q5D0E6 (Q5D0E6 whole entry, looked up): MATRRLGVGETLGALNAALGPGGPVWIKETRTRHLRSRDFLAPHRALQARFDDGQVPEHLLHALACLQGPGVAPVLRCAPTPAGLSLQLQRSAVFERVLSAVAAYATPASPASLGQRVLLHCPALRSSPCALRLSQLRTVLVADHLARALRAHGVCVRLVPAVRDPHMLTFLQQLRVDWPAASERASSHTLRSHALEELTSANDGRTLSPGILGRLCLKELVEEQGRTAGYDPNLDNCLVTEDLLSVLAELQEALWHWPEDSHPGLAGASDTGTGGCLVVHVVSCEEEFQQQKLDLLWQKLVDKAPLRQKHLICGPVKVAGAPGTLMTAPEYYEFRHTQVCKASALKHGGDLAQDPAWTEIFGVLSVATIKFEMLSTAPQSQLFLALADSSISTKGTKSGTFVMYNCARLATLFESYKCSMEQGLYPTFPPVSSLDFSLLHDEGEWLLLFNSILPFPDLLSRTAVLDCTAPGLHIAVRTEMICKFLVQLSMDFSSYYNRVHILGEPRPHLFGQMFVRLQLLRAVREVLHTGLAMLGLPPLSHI
Chain of UniProt P04080 (P04080 whole entry, looked up): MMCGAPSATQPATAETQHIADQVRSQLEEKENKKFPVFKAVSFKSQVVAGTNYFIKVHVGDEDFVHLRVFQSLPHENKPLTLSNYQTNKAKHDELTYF
Chain of UniProt Q9UBU7 (Q9UBU7 whole entry, looked up): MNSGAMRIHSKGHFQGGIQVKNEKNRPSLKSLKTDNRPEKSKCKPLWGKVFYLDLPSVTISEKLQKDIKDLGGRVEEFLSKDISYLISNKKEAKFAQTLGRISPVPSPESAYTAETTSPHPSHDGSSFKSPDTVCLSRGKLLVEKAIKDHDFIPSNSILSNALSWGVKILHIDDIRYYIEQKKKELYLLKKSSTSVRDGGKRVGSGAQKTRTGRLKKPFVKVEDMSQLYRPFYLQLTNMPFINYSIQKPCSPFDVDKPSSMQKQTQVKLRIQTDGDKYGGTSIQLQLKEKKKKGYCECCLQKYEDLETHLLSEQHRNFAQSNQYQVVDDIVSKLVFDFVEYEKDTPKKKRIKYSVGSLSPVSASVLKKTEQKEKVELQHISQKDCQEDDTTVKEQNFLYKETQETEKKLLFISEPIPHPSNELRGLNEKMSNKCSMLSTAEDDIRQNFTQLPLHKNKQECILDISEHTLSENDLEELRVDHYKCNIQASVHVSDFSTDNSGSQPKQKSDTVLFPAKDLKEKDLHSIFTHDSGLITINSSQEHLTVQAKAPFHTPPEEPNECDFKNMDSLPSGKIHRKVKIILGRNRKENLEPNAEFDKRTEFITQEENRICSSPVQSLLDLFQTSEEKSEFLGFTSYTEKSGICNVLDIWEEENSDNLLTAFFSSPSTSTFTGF
Chain of UniProt P30622 (P30622 whole entry, looked up): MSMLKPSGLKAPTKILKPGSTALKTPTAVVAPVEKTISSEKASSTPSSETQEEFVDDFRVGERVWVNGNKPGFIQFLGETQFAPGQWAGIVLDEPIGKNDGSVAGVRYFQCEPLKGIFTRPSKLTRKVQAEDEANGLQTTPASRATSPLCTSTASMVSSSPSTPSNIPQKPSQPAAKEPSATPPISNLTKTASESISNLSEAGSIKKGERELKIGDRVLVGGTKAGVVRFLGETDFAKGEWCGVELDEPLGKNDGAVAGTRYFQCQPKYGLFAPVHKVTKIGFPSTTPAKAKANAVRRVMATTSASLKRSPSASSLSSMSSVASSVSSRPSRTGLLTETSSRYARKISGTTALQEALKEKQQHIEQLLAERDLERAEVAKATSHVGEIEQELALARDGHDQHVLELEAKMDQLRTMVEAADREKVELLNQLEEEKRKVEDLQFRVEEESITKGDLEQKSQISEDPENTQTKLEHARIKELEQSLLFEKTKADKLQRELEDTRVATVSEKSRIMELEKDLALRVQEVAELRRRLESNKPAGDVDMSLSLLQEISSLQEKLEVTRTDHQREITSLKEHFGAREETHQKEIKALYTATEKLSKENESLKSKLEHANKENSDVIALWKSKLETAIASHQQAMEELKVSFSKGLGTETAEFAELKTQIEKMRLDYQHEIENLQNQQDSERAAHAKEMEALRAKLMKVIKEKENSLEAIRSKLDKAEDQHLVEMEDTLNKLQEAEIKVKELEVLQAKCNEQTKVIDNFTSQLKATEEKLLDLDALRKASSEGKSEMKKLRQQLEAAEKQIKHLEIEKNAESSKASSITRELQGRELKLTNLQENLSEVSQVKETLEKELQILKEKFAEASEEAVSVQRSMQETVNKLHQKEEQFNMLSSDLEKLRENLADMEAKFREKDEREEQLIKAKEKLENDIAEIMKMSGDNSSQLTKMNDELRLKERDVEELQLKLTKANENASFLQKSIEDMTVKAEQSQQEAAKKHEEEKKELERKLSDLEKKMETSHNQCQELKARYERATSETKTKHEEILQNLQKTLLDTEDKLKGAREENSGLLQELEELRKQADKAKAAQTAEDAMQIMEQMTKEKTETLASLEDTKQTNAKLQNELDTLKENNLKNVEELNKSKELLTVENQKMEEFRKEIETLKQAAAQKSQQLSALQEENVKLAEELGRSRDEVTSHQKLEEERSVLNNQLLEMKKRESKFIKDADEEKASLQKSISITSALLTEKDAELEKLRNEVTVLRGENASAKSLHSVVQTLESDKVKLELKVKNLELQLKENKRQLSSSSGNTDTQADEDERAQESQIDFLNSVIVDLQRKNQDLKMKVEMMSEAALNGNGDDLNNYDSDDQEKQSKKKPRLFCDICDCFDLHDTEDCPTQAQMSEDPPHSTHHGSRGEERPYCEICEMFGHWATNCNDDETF
Chain of UniProt Q6ZWL3 (Q6ZWL3 whole entry, looked up): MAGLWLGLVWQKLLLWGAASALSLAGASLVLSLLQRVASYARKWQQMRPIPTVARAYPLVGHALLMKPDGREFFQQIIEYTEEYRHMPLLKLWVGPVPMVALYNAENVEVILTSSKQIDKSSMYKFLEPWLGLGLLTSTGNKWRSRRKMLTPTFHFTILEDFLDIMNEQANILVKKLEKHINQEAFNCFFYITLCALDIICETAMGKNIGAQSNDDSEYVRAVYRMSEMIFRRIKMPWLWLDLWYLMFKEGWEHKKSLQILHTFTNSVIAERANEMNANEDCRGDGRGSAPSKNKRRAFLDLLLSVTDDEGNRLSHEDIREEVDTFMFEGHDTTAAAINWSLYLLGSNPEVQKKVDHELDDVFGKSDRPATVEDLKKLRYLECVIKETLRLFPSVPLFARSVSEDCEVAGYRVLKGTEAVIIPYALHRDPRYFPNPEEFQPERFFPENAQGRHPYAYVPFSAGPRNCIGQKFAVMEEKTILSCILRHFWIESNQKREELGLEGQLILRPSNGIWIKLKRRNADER
Chain of UniProt Q9BSY9 (Q9BSY9 whole entry, looked up): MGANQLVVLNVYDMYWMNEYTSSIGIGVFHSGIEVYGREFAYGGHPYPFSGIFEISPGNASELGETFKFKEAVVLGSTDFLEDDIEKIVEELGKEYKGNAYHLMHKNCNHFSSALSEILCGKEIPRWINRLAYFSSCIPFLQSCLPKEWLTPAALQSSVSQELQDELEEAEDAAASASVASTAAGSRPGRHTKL

Target	log2 fold change [1]	log2 fold change (vorinostat)	log2 fold change (silmitasertib)	log2 fold change [2]	log2 fold change (entospletinib)
CSNK1G3 (UniProt Q9Y6M4)	-0.004	-0.011	0.055	-0.029	0.039
DHX32 (UniProt Q7L7V1)	-0.044	-0.351	0.028	0.097	-0.002
CSNK2B (UniProt P67870)	0.2	-0.016	0.595 (active)	0.023	0.241
DCP2 (UniProt Q8IU60)	-0.02	-0.446 (active)	-0.033	0.085	-0.001
CSNK2A2 (UniProt P19784)	0.383	-0.105	0.879 (active)	-0.008	0.466
CLIP1 isoform 2 (UniProt P30622)		0.167	-0.035	0.002	-0.151
DNM2 isoform 4 (UniProt P50570)		-0.826 (active)	0.047	-0.014	-0.02
CRLS1 (UniProt Q9UJA2)		-0.572 (active)	0.172	0.036	
CLASP2 (UniProt O75122)	0.052			0.194	-0.073
CYP4V2 (UniProt Q6ZWL3)		0.055	-0.038	0.034	
DPH5 isoform 5 (UniProt Q9H2P9)	-0.046	-0.06	-0.015	0.077	-0.011
CSAD isoform 3 (UniProt Q9Y600)		0.031	0.075	0.039	
DALRD3 (UniProt Q5D0E6)	-0.17	-0.895 (active)	0.074		-0.046
CLIP1, A0A3B3ITA2	0.136			0.068	
DCUN1D4 isoform 3 (UniProt Q92564)	0.066	0.128	-0.031	-0.121	-0.096
DDX4 (UniProt Q9NQI0)	0.019	-0.213	0.101		0.011
CPLX1 (UniProt O14810)	0				0.119
CSTB (UniProt P04080)	-0.097	0.125	-0.045	0.022	-0.007
CLUH, A0A494C0R8	-0.115	0.028	0.069	0.033	0.033
DHRS13 (UniProt Q6UX07)		1.11 (active)	0.059	-0.001	
DESI2 (UniProt Q9BSY9)	0.155				0.116
COL6A3 (UniProt P12111)		0.273	0.002	-0.093	
DHRS1 (UniProt Q96LJ7)	-0.154	-0.561 (active)	-0.021	-0.055	-0.138
DOCK7 (UniProt Q96N67)	0.032	-0.348 (active)	0.053	-0.019	-0.039
CSNK2A1 (UniProt P68400)	0.15	0.057		-0.046	0.213
COPS9 (UniProt Q8WXC6)		0.341	-0.139		
CLIP1 isoform 1 (UniProt P30622)	-0.008	0.092	-0.01	-0.01	-0.009
DBF4 (UniProt Q9UBU7)	0.059	-0.226	-0.138	0.028	0.002
CSRP2 (UniProt Q16527)				0.016	-0.132
